Among the data in PubChem BioAssay (NCATS) are Potency values, retold here.

Inconclusive results are not listed. Calls of active or inactive are those of the source. Calls follow the shape of the dose curve; as a rule, active = well fitted curve in the direction sought with a large enough effect; inconclusive = small, poorly fitted or top-dose-only effect, or another doubt; inactive = no such curve, though single readings can be large; an effect the other way counts as inactive or inconclusive.

A short description of experiment [1]: Primary qHTS for inhibitors of nuclear receptor binding SET domain protein 2 (NSD2) in an RCH-ACV wild type WT cells (2C) (AID 1645877). Also: nearly all actives have a fitted effect of over 70% in size. Also: potency is read from the fitted curve at half-maximal effect. In general terms: qHTS replaces the single test concentration by a dilution series.
For experiment [2], the target named is Glutathione peroxidase 1 (Homo sapiens) (UniProt P07203). Kind of experiment: Primary qHTS Assay for Inhibitors of Recombinant Selenoprotein Glutathione Peroxidase 1 (GPX1) (AID 1845191). Also: nearly all actives have a fitted effect of over 65% in size. An outline of the steps: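 GR-coupled readout: NADPH consumption tracked by fluorescence, ex 340/em 450 nm, at t=0 and after 15 min at RT. Final mix 10 nM GPX1, 1 mM GSH, 0.5 mM CHP, 0.5 mM NADPH, 100 nM GR, 0.01% BSA, following 30 min enzyme–compound preincubation.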

For experiment [3], the target named is Phospholipid hydroperoxide glutathione peroxidase GPX4 (Homo sapiens) (UniProt P36969). Kind of experiment: Primary qHTS Assay for Inhibitors of Recombinant Selenoprotein Glutathione Peroxidase 4 (GPX4) (AID 1845192). Also: nearly all actives have a fitted effect of over 65% in size. An outline of the steps:
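Steps: GPX4 plus compound, 30 min RT; add GR/GSH/NADPH master mix; start with cumene hydroperoxide; read 340/450 nm fluorescence at 0 and 15 min. Finals were 200 nM GPX4, 1 mM GSH, 0.5 mM CHP, 0.5 mM NADPH, 100 nM GR.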

Experiment [4] addresses Luciferin 4-monooxygenase (Photinus pyralis) (UniProt P08659). The experiment is described as follows: Primary firefly luciferase (FLuc) qHTS assay for identification of artifact compounds. (AID 1845220). Also: nearly all actives have a fitted effect of over 60% in size. Also: potency is read from the fitted curve at half-maximal effect. An outline of the steps:
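Enzymatic FLuc inhibition assay: compounds pre-exposed to luciferin/ATP (10 uM each) for 15 min, then purified P. pyralis enzyme at 10 nM added. Read-out: luminescence at 5 min.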

Experiment [5] relates to Nanoluciferase (engineered Oplophorus gracilirostris luciferase). The experiment is described as follows: Primary Nanoluciferase (NLuc) qHTS assay for identification of artifact compounds. (AID 1845222).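 Also: NLuc secreted into diluted conditioned medium of S16 cells; series mostly up to about 54 µM.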 An outline of the steps:
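S16 cell supernatant NLuc, 1:55; cpds qHTS; 15 min RT dark; Nano-Glo substrate 1:100, 5 min; luminescence; Hill fit of % inhibition.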

Experiment [6] is described as follows: Primary redox qHTS assay for identification of artifact compounds. (AID 1845223). An outline of the steps:
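Redox-cycling detection via DTT (250 uM final) oxidation coupled to Amplex Red (25 uM)/HRP (250 mU/mL) in HBSS. 15 min preincubation plus 30 min after DTT, room temperature. Ex/Em 525/598 nm; 4-parameter Hill fit against DMSO and 10 uM DA3003.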

Chain of Phospholipid hydroperoxide glutathione peroxidase GPX4 (Homo sapiens) (P36969 whole entry, looked up): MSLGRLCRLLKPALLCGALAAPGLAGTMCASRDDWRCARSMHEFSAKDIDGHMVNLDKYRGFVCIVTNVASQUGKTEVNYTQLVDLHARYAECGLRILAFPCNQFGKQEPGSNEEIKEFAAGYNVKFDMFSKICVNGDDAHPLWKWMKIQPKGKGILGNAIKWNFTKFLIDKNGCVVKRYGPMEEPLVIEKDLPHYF
Chain of Glutathione peroxidase 1 (Homo sapiens) (P07203 whole entry, looked up): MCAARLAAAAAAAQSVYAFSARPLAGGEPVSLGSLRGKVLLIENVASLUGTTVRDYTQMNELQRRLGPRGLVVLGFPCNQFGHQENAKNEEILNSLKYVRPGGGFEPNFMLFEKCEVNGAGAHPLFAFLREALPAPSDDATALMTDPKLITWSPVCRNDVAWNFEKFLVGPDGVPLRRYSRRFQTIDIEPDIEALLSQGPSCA

For `N#Cc1ccc(C(=O)N2CCC3(CC2)N=C(N)c2c(F)ccc(F)c2N3)cn1`, the Potency entry in experiment [1], in experiment [2], in experiment [3], in experiment [4], in experiment [5] and in experiment [6] was “inactive” throughout.

For the compound `OCC(CO[C@@H]1O[C@H](CO)[C@@H](O)[C@H](O)[C@H]1O)c1ccc2c(c1)OCO2` (stereo not given in full), the Potency entry in experiment [1], in experiment [2], in experiment [3], in experiment [4], in experiment [5] and in experiment [6] was “inactive” each time.

Regarding `CC(=O)CCC1=C(C)C(O[C@@H]2O[C@H](CO)[C@@H](O)[C@H](O)[C@H]2O)C(O)CC1(C)C` (stereo not given in full), the Potency result in experiment [1], in experiment [2], in experiment [3], in experiment [4], in experiment [5] and in experiment [6] was “inactive” in each case.

For `C=CC1(C)C=C2C(=O)OC(=O)C3=C(CCCC3(C)C)C2(O)CC1` (stereo not given), the Potency entry in experiment [1], in experiment [2], in experiment [3], in experiment [4], in experiment [5] and in experiment [6] was “inactive” in each case.

Take `CC(C)(O)/C=C/C1=CC(=O)[C@@](C)(O)C[C@H]1O`: the Potency entry in experiment [1], in experiment [2], in experiment [3], in experiment [4], in experiment [5] and in experiment [6] was “inactive” in each case.

On to `CC[C@H]1OC(=O)[C@H](C)[C@@H](O[C@H]2C[C@@](C)(OC)[C@@H](O)[C@H](C)O2)[C@H](C)[C@@H](O[C@@H]2O[C@H](C)C[C@H](N(C)C)[C@H]2O)[C@](C)(O)C[C@@H](C)C(=O)[C@H](C)[C@H]2OC(=O)O[C@@]21C`, for which the Potency entry in experiment [1], in experiment [2], in experiment [3], in experiment [4], in experiment [5] and in experiment [6] was “inactive” throughout.

Take `COc1ncc(Nc2ncc([C@@H](C)N3CCN(S(C)(=O)=O)CC3)cc2-c2nc(C)nc(N)n2)cc1F`: the Potency in experiment [1] was 20.5 nM (active). In addition, the Potency result in experiment [2], in experiment [3], in experiment [4], in experiment [5] and in experiment [6] was “inactive” each time.

On to `CC1CC(O)/C=C/C(O)C(O)CC(=O)Cc2c(Cl)c(O)cc(O)c2C(=O)O1` (stereo not given), for which the Potency result in experiment [1], in experiment [2], in experiment [3], in experiment [4], in experiment [5] and in experiment [6] was “inactive” throughout.

With `CC1=CC(=O)C(=C(C)C)CC2C1CCC2(C)O` (stereo not given), the Potency result in experiment [1], in experiment [2], in experiment [3], in experiment [4], in experiment [5] and in experiment [6] was “inactive” each time.

Consider `CCOCCn1nc(CC)c2nc(N3CCC(C(=O)O)CC3)nc(Nc3cc(C)ccn3)c21`, for which the Potency result in experiment [1], in experiment [2], in experiment [3], in experiment [4], in experiment [5] and in experiment [6] was “inactive” throughout.

Turning to `C=C1C[C@]23C[C@H]1CC[C@H]2C1=C[C@H]2OC(=O)[C@@](C)([C@H]1[C@@H]3C(=O)O)[C@H]2O`, the Potency result in experiment [1], in experiment [2], in experiment [3], in experiment [4], in experiment [5] and in experiment [6] was “inactive” in each case.

As to `CC(C)O[C@@H]1O[C@H](CO)[C@@H](O)[C@H](O)[C@H]1O`, the Potency entry in experiment [1], in experiment [2], in experiment [3], in experiment [4], in experiment [5] and in experiment [6] was “inactive” in each case.

Turning to `C[C@@H]1C(=O)OC[C@H]2C(C(=O)O)=C[C@@H]3CC(C)(C)C[C@]312`, the Potency entry in experiment [1], in experiment [2], in experiment [3], in experiment [4], in experiment [5] and in experiment [6] was “inactive” throughout.

Regarding `CC(C)(C)c1ccc(S(=O)(=O)Nc2ccc(Cl)cc2C(=O)c2cc[n+]([O-])cc2)cc1`, the Potency entry in experiment [1], in experiment [2], in experiment [3], in experiment [4], in experiment [5] and in experiment [6] was “inactive” throughout.

With `CC(C)C(CO)Nc1nc(Nc2cc(N)cc(Cl)c2)c2ncn(C(C)C)c2n1` (stereo not given), in experiment [1], the Potency was 6490 nM (active). Further, the Potency entry in experiment [2], in experiment [3], in experiment [4], in experiment [5] and in experiment [6] was “inactive” in each case.

For `CC1(C)CC2C=C(C(=O)O)C3COC(=O)C(O)(CO)C23C1` (stereo not given), the Potency result in experiment [1], in experiment [2], in experiment [3], in experiment [4], in experiment [5] and in experiment [6] was “inactive” throughout.

Take `COc1ccc(C2(O)c3ccccc3NC(=O)C2O)cc1` (stereo not given): the Potency entry in experiment [1], in experiment [2], in experiment [3], in experiment [4], in experiment [5] and in experiment [6] was “inactive” throughout.

For the compound `Cc1cccc(/C=N/Nc2cc(N3CCOCC3)n3nc(-c4ccncc4)cc3n2)c1`, the Potency in experiment [1] is 515 nM (active). For the same compound, the Potency result in experiment [2], in experiment [3], in experiment [4], in experiment [5] and in experiment [6] was “inactive” throughout.

Turning to `C=CC1C(OC2OC(CO)C(O)C(O)C2O)OC=C2C(=O)N3C(C(=O)O)Cc4c([nH]c5ccccc45)C3CC21` (stereo not given), the Potency entry in experiment [1], in experiment [2], in experiment [3], in experiment [4], in experiment [5] and in experiment [6] was “inactive” in each case.

Turning to `COc1ccc(C(O)C(C)OC2OC(CO)C(O)C(O)C2O)cc1` (stereo not given), the Potency entry in experiment [1], in experiment [2], in experiment [3], in experiment [4], in experiment [5] and in experiment [6] was “inactive” in each case.

For the compound `CC/C=C\[C@H](O)[C@H](O)C1=C(C)C(=O)[C@]2(O1)C(=O)N[C@@](OC)(C(=O)c1ccccc1)[C@@H]2O`, the Potency entry in experiment [1], in experiment [2], in experiment [3], in experiment [4], in experiment [5] and in experiment [6] was “inactive” in each case.

With `COC1C(CO)OC(n2cnc3c(=O)[nH]cnc32)C1O` (stereo not given), the Potency result in experiment [1], in experiment [2], in experiment [3], in experiment [4], in experiment [5] and in experiment [6] was “inactive” in each case.

For the compound `Cc1cc(O)cc(O[C@@H]2O[C@H](CO)[C@@H](O)[C@H](O)[C@H]2O)c1`, the Potency entry in experiment [1], in experiment [2], in experiment [3], in experiment [4], in experiment [5] and in experiment [6] was “inactive” throughout.

`COc1c2c(c(C)c3c1C(=O)OC3)OC1(C)CC(O)C(C(C)(C)O)C(C)(CCC(=O)O)C1C2` (stereo not given): the Potency result in experiment [1], in experiment [2], in experiment [3], in experiment [4], in experiment [5] and in experiment [6] was “inactive” each time.

Consider `C=C(CO)C12OC1C1(C)C(=CC2=O)C(O)C(O)CC1C` (stereo not given), for which the Potency result in experiment [1], in experiment [2], in experiment [3], in experiment [4], in experiment [5] and in experiment [6] was “inactive” each time.

`OC[C@H]1O[C@@H](O[C@H]2[C@H](OCc3ccccc3)O[C@H](CO[C@@H]3OC[C@@H](O)[C@H](O)[C@H]3O)[C@@H](O)[C@@H]2O)[C@H](O)[C@@H](O)[C@@H]1O`: the Potency result in experiment [1], in experiment [2], in experiment [3], in experiment [4], in experiment [5] and in experiment [6] was “inactive” in each case.

For `CC(O)/C=C/C1(O)C(C)C(O[C@@H]2O[C@H](CO)[C@@H](O)[C@H](O)[C@H]2O)C(O)CC1(C)C` (stereo not given in full), the Potency result in experiment [1], in experiment [2], in experiment [3], in experiment [4], in experiment [5] and in experiment [6] was “inactive” throughout.

Turning to `C[C@]1(CO)CCC[C@]2(C)C3=C(CCC12)COC3` (stereo not given in full), the Potency result in experiment [1], in experiment [2], in experiment [3], in experiment [4], in experiment [5] and in experiment [6] was “inactive” throughout.

For `COC(=O)C1=COC(OC2OC(CO)C(O)C(O)C2O)C2C1C=CC2(O)CO` (stereo not given), the Potency entry in experiment [1], in experiment [2], in experiment [3], in experiment [4], in experiment [5] and in experiment [6] was “inactive” in each case.

`O=C(OC1C=C(CO)C2C(OC3OC(CO)C(O)C(O)C3O)OC=CC12)c1ccc(O)cc1` (stereo not given): the Potency result in experiment [1], in experiment [2], in experiment [3], in experiment [4], in experiment [5] and in experiment [6] was “inactive” each time.

Turning to `COC(=O)CC(C)(O)CC(=O)OCc1ccc(O[C@@H]2O[C@H](CO)[C@@H](O)[C@H](O)[C@H]2O)cc1` (stereo not given in full), the Potency entry in experiment [1], in experiment [2], in experiment [3], in experiment [4], in experiment [5] and in experiment [6] was “inactive” throughout.

Take `CC1(C)CCCC2(C)C1CC=C1C(=O)OC(O)C12O` (stereo not given): the Potency entry in experiment [1], in experiment [2], in experiment [3], in experiment [4], in experiment [5] and in experiment [6] was “inactive” in each case.

For `CC(C)c1ccc2c(c1)C(=O)CC1[C@@](C)(C(=O)O)CCC[C@]21C` (stereo not given in full), the Potency entry in experiment [1], in experiment [2], in experiment [3], in experiment [4], in experiment [5] and in experiment [6] was “inactive” in each case.

Turning to `C=C1[C@@H]2CC[C@@H]3[C@@](CCC4C(C(=O)O)(C(=O)O)C[C@@H](O[C@@H]5O[C@H](CO)[C@@H](O)[C@H](O)[C@H]5OC(=O)CC(C)C)C[C@]43C)(C2)[C@H]1O` (stereo not given in full), the Potency entry in experiment [1], in experiment [2], in experiment [3], in experiment [4], in experiment [5] and in experiment [6] was “inactive” each time.

With `CN1CCN(Cc2ccc(-c3cnc4[nH]cc(-c5ccc6[nH]ccc6c5)c4c3)cc2)CC1`, the results for the Potency in experiment [1] and in experiment [4] were 1450 nM (active) and 6.75 µM (active), respectively. For the same compound, the Potency entry in experiment [2], in experiment [3], in experiment [5] and in experiment [6] was “inactive” in each case.
